Laboratory results published in PubChem BioAssay (NCI).
The panel holds about 83,000 compounds, 20% with a hit somewhere; the sample as a whole holds those more often.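 Interpretation: 100, growth as untreated; towards 0, rising growth inhibition; 0, no net growth; 0 to -100, cell death. Compounds scoring below 10 were considered active.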 The source made the active and inactive calls.

tested on: MDA-MB-468 breast; experiment: NCI-60 one-dose screen, 48 h (100 = growth as untreated, 0 = no growth, -100 = all killed); conditions: 10 µM unless noted

Structure (SMILES)	growth
Cc1ccncc1NC=O	107% (inactive)
COc1cc2c3c(n(CCCNC4CCC4)c(=O)c2cc1OC)-c1cc2c(cc1C3=O)OCO2	30.6% (inactive)
Brc1ccc2[nH]cc(-c3nonc3-c3c[nH]c4ccccc34)c2c1	62.9% (inactive)
CCN1CCN(c2nc3ccccc3c3c(=O)c4cc(F)ccc4sc23)CC1	70.9% (inactive)
Cn1ccnc1C(=O)/C=C/c1ccc(NC(=O)Nc2ccc(Cl)cc2)cc1	43.9% (inactive)
COc1ccc2[nH]c(=O)c(/C=C/C(=O)c3ccc(Nc4nccc(-c5ccc6ccccc6c5)n4)cc3)cc2c1	103% (inactive)
O=C(Cn1cc(CN2C(=O)c3ccccc3S2(=O)=O)nn1)Nc1ccc([N+](=O)[O-])cc1Cl	103% (inactive)
COc1ccc2nc3cc([N+](=O)[O-])ccc3c(NNc3ccccc3)c2c1	58.3% (inactive)
COc1cc(C(=O)c2cnc(-c3cccc4[nH]ccc34)[nH]2)cc(OC)c1OC	-2.51% (active)
CCCC(=O)NC(c1cccc(N(C)C)c1)c1cc(C)c2cccnc2c1O (stereo not given)	24.8% (inactive)
N#Cc1cccc(-c2ccc3c(c2)NC(=O)/C3=C\c2ccc[nH]2)c1	-20.1% (active)
O=[N+]([O-])c1ccc(-c2ncc(-c3ccc(O)cc3O)[nH]2)cc1	107% (inactive)
CC(=O)c1ccc(NC(=O)CSc2nnc(-c3cc(-c4ccc(C)cc4)nc4ccccc34)o2)cc1	95.4% (inactive)
CS(=O)(=O)c1ccc2c(c1)c1c(n2C(=O)c2ccc(Cl)cc2)CCCC1	27.7% (inactive)
CN(C)c1ccc(S(=O)(=O)O)cc1	106% (inactive)
NC(=O)c1cccc(-c2ccc(S(=O)(=O)Nc3ccc4c(c3)N(C(=O)C3CC3)CCC4)cc2)c1	-4.85% (active)
O=C1c2ccccc2C(=O)c2c1oc1ccc3ccccc3c21	-10.4% (active)
CCS(=O)(=O)c1ncnc2nc[nH]c12	105% (inactive)
C#C[C@@]1(O)[C@@H](CO)O[C@@H](n2cc(Br)c3c(N)ncnc32)[C@@H]1O	-45.1% (active)
CCN(CCCNC(=O)Cc1cc(=O)oc2cc(N(C)C)ccc12)CCNc1ccnc2cc(Cl)ccc12	52% (inactive)

Structure (SMILES)	growth
O=C(Nc1cccc(C2=NCCN2)c1)c1ccc(-c2ccc(C(=O)Nc3cccc(C4=NCCN4)c3)cc2)cc1	62% (inactive)
N#Cc1c(NC(=O)c2ccc(Br)cc2)sc2c1CCCC2	19.5% (inactive)
CNC(=O)c1nn(C)c2c1C(C)(C)Cc1cnc(Nc3ccc(N4CCN(C)CC4)cc3)nc1-2	-13.4% (active)
Cn1ncc2ccc(-c3nc(-c4ccccc4)[nH]c3-c3n[nH]c(=O)n3C3CC3)cc21	104% (inactive)
C[C@@H](Oc1cc(-c2cnn(C3CC4(CNC4)C3)c2)cnc1N)c1c(Cl)ccc(F)c1Cl	20.5% (inactive)
COc1cc(OC)cc(-c2ccc(-c3ccc(C(=N)N)cn3)s2)c1	64.4% (inactive)
CC(=O)c1ccc(Nc2nc(NCCO)nc(Nc3ccc(Cl)cc3)n2)cc1	65.7% (inactive)
Cc1nc(NC(=O)NC2CCCCC2)sc1C(=O)NN	97.3% (inactive)
Nc1nc(Cl)c2ncn(Cc3cc4c(cc3I)OCO4)c2n1	7.98% (active)
C#Cc1cccc(Nc2ncnc3ccc(-c4cnc(Cl)c(NS(C)(=O)=O)c4)cc23)c1	-78.8% (active)
CC1CCN(C(=S)SCC(=O)NC(=O)c2ccccc2)CC1	119% (inactive)
CC1=CC2OC34COC3CC(OC(=O)C(F)(F)F)C4(C)C2(C)CC1 (stereo not given)	87.5% (inactive)
CC(C)(O)c1cncc(-c2ccc3ncnc(NCc4ccccc4)c3c2)c1	64.8% (inactive)
CCOC(=O)/C=C/c1ccc([N+](=O)[O-])o1	53.6% (inactive)
OCCN(CCO)C(=S)S	102% (inactive)
COc1ccc(C2c3cccn3-c3ccccc3N2C(C)=O)cc1 (stereo not given)	93.9% (inactive)
Cc1ccc(-c2nc3nc(-c4ccccc4)nc(N4CCNCC4)c3o2)cc1	-87.2% (active)
O=C(NCCNc1cc(-c2cn(-c3ccccc3)nc2-c2cccc(O)c2)ccn1)Nc1ccccc1	64.9% (inactive)
N#C/C(=C\c1ccc(Br)cc1)n1nnc2ccccc21	6.92% (active)
CC1OC(O[C@@H]2[C@H](O)C(CO)OC(O[C@H]3COC(O[C@H]4CC[C@]5(C)[C@H]6CC[C@]78OC[C@@]9(CCC(C)(C)C[C@H]97)[C@H](O)C[C@@]8(C)[C@]6(C)CC[C@H]5C4(C)C)[C@@H](OC4OC(CO)[C@@H](O)[C@@H](O)[C@@H]4O)[C@@H]3O)[C@H]2OC2OC[C@@H](O)[C@@H](O)[C@@H]2O)[C@@H](O)[C@@H](O)[C@H]1O (stereo not given in full)	-39.3% (active)
